This is a sample that favours compounds with a hit; in the whole collection about 3.7% have one here.
GLP1R ag: activates the human GLP-1 receptor | P43220 | HEK293 GLP-1R CRE-luciferase, luminescence, 4-6 h; cells express a hypersensitive GLP-1R form | Potency, µM (titrated, usually from 45.6 µM), without a hit: at the top dose activation, usual class: activators | 380,000 tested, 0.007% active | AID 624172; note: % of control where 0% means no effect
Target sequence (P43220 whole entry, looked up): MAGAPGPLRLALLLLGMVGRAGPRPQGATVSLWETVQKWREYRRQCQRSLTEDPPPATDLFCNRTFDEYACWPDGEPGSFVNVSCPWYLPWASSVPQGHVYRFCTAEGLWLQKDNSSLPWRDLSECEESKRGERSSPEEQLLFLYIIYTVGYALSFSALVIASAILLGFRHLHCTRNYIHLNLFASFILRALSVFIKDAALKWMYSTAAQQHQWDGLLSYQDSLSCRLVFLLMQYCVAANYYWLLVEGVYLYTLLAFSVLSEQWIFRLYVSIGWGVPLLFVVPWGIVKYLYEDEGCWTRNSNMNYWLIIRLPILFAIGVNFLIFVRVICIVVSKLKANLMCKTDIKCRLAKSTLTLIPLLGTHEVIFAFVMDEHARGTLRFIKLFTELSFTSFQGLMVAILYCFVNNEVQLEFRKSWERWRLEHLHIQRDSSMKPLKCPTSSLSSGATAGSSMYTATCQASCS
TGFb SMAD3 inh: TGF-b pathway inhibition. HepG2 CAGA-GFP TGF-b/SMAD3 reporter, GFP fluorescence, 18 h; TGF-beta stimulated, 500 pg/mL final. Potency, µM (top dose mostly 46.1 µM), for the others: top-dose activity, negative = inhibition, usual class: inhibitors. 410,000 tested, 1.2% active; note: % is set by controls: 0 for no effect and ±100 for the full control effect; nearly all actives have a fitted effect of over 65% in size
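Per well, imaged GFP fluorescence of HEPG2 CAGA-GFP cells gives the signal; cells get compound, then TGF-beta (500 pg/mL final), 18 h at 37 degrees C; %Activity versus -TGF-beta and +DMSO controls.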
ATXN2 expr inh: ATXN2 expression inhibition | Potency, µM (series often up to 57 µM), for inactives: top-dose activity change, negative = inhibition, actives largely listed as inhibitors | HEK-293 ATXN2-luciferase reporter, luminescence, 24 h | 360,000 tested, 0.72% active | AID 1745845; note: % is set by controls: 0 for no effect and ±100 for the full control effect; nearly all actives have a fitted effect of over 55% in size
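qHTS (up to 57 uM final) was run with 24 h compound exposure of reporter cells at 37 °C. Each well was multiplexed: SteadyGlo luminescence measured ATXN2-luciferase expression after a fluorogenic Gly-Phe-AFC viability readout (25 uM final).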
GLP-1R inv ag: inverse agonists of human GLP-1 receptor; P43220; HEK293 GLP-1R CRE-luciferase, luminescence, 24 h; GLP-1R form is constitutively active; Potency, µM (doses to about 38.3 µM), without a hit: top-dose activity change, negative = inhibition, most hits filed as inhibitors; 410,000 tested, 1.6% active; AID 624417; note: % is set by controls: 0 for no effect and ±100 for the full control effect; nearly all actives have a fitted effect of over 55% in size
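Constitutively active GLP-1R drives a cAMP-responsive luciferase in stably transfected HEK293 cells; test compounds are added after overnight (12 h) attachment and left 24 hr, and signal loss in luminescence marks inhibition.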
HepG2 viability: counter-screen for TGF-b inhibitors: cytotoxicity in HepG2 cells; HepG2 CAGA-GFP viability, ATP luminescence, 18 h; Potency, µM (top dose mostly 46.1 µM), without a hit: at the highest dose activity change, negative = cytotoxicity, usual class: cytotoxic; 410,000 tested, 0.76% active
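HepG2 CAGA-GFP cells (1000/well, DMEM with 1% FBS) received compound, then TGF-beta at 500 pg/mL final, and were incubated 18 hours at 37 degrees C. Viability was read by CellTiter-Glo luminescence. Media-only wells were set as complete cell-killing and DMSO as no toxicity.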
ATXN viability: reduces viability in counter-screen for ATXN expression inhibitors. S2 cells (HEK-293 line with an ATXN2-luciferase reporter) viability, CellTiter-Fluor protease fluorescence, 24 h. Potency, µM (doses to about 56.7 µM), usual class: cytotoxic. 400,000 tested, 0.49% active. AID 651635; note: nearly all actives have a fitted effect of over 40% in size
The depositor's hits bear a star. Calls come from the whole dose curve; as a rule, active = well fitted curve in the direction sought with a large enough effect; inconclusive = small, poorly fitted or top-dose-only effect, or another doubt; inactive = no such curve, though single readings can be large; an effect the other way counts as inactive or inconclusive. Potency is the fitted concentration of half-maximal effect.

For O=C1CCN(Cc2cccn2-c2ccccn2)CCN1Cc1ccccc1C(F)(F)F the results were ATXN viability inactive.
For O=C(CNc1cccc(S(=O)(=O)N2CCCCCC2)c1)Nc1cccc([N+](=O)[O-])c1 the results were GLP1R ag 2.2%, TGFb SMAD3 inh inconclusive, GLP-1R inv ag 7.08µM*, HepG2 viability -33.0% and ATXN viability inconclusive.
Screening O=C1CCCC(=O)C1C(=O)c1ccc(C(F)(F)F)cc1[N+](=O)[O-] returned ATXN2 expr inh 10.6%.
Screening Cc1ccc(S/C(=N/S(=O)(=O)c2ccc(Cl)cc2)c2ccccc2)cc1 returned TGFb SMAD3 inh 5.6% and HepG2 viability -21.9%.
For O=C(Nc1nnc2n1CCS2)c1cc(C(F)(F)F)cc(C(F)(F)F)c1 the results were GLP1R ag -4.0%, TGFb SMAD3 inh 0.5%, ATXN2 expr inh 11.4%, GLP-1R inv ag 11.1%, HepG2 viability -28.1% and ATXN viability inactive.
Screening COc1ccc(O)c(/C=N/n2c(-c3ccco3)csc2=Nc2cccnc2)c1 returned GLP1R ag 9.7%, TGFb SMAD3 inh inconclusive, ATXN2 expr inh -21.6%, GLP-1R inv ag inconclusive, HepG2 viability -39.0% and ATXN viability inactive.
`COc1cc(OC)cc(C(=O)Nc2cccc(-c3cn4ccsc4n3)c2)c1` gave TGFb SMAD3 inh -23.4%, GLP-1R inv ag -23.7% and HepG2 viability -32.7%.
Cc1cccc(C2=NN(c3ccccc3)[C@H](CO)[C@H]2c2ccc(Cl)cc2)c1 was read as GLP1R ag -3.8%, TGFb SMAD3 inh inconclusive, ATXN2 expr inh inconclusive, GLP-1R inv ag 10µM* and HepG2 viability -109.5%.
COc1ccc(-c2[nH]nc3nc(N4CCN(C(=O)c5ccoc5)CC4)cc(C(F)(F)F)c23)cc1 was read as GLP1R ag -3.5%, TGFb SMAD3 inh inconclusive, ATXN2 expr inh 20µM*, GLP-1R inv ag inconclusive, HepG2 viability -38.7% and ATXN viability 20µM*.
Screening CCC1=NN(C(=O)c2ccccc2O)C(O)(c2ccccc2)C1 (stereo not drawn) returned GLP1R ag -1.7%, TGFb SMAD3 inh 12.6µM*, ATXN2 expr inh -38.6%, GLP-1R inv ag inconclusive and HepG2 viability 14.1µM*.
CCCCN1C(=O)C(O)(c2ccccc2)c2cc(Br)ccc21 (stereo not drawn) was read as GLP1R ag 14.6%, TGFb SMAD3 inh inconclusive, ATXN2 expr inh 14.6%, GLP-1R inv ag 12.6µM*, HepG2 viability -44.0% and ATXN viability inactive.
For COc1cccc(-c2csc3ncnc(Sc4nnnn4C)c23)c1 the results were GLP1R ag -1.7%, TGFb SMAD3 inh inconclusive, ATXN2 expr inh inconclusive, HepG2 viability 9.6% and ATXN viability inconclusive.
Screening OC(c1cc(-c2cccc(Cl)c2)nc2ccccc12)C1CCCCN1 (stereo not drawn) returned GLP1R ag -4.1%, TGFb SMAD3 inh inconclusive, ATXN2 expr inh inconclusive, GLP-1R inv ag 1.41µM*, HepG2 viability -100.1% and ATXN viability inconclusive.
Cn1c(Nc2ccc(C(F)(F)F)cc2)nc2cc(Oc3ccnc(-c4ncc(C(F)(F)F)[nH]4)c3)ccc21 was read as ATXN2 expr inh -19.0%.
For Cc1ccc(C)c(N2CCN(S(=O)(=O)c3ccc(-c4cc(C(F)(F)F)on4)s3)CC2)c1 the results were TGFb SMAD3 inh 2.2%, GLP-1R inv ag 3.5% and HepG2 viability -0.5%.
`O=C(Nc1cccc(S(=O)(=O)Nc2ccc(Cl)cc2)c1)c1ccc(Cl)nc1` gave GLP1R ag -3.1%, TGFb SMAD3 inh 14.1µM*, ATXN2 expr inh inconclusive, GLP-1R inv ag inconclusive, HepG2 viability -40.9% and ATXN viability inconclusive.
`C[C@@H](C[N+](C)(C)C)OC(N)=O` gave ATXN viability inactive.
For Nc1nc(Nc2ccccc2)nc(NCc2ccco2)c1[N+](=O)[O-] the results were GLP1R ag 18.4%, TGFb SMAD3 inh -0.7%, ATXN2 expr inh -22.8%, GLP-1R inv ag inconclusive, HepG2 viability -11.0% and ATXN viability inconclusive.
`COc1ccc(Cc2c(-c3ccco3)nc3c(C)cc(Br)cn23)c(C)c1` gave GLP1R ag -5.6%, TGFb SMAD3 inh inconclusive, ATXN2 expr inh -26.3%, GLP-1R inv ag -22.8%, HepG2 viability -17.2% and ATXN viability inconclusive.
`OC(c1ccccc1)C(NCCNCc1ccccc1)c1ccccc1` (stereo not drawn) gave GLP1R ag 11.0%, TGFb SMAD3 inh 5.7%, ATXN2 expr inh -16.8%, GLP-1R inv ag 7.94µM*, HepG2 viability -3.7% and ATXN viability inactive.
Screening Cc1cc(NCCCn2ccnc2)n2nc(C)c(-c3ccc(Cl)cc3)c2n1 returned GLP1R ag 2.3%, TGFb SMAD3 inh -3.6%, ATXN2 expr inh inconclusive, GLP-1R inv ag inconclusive, HepG2 viability -60.8% and ATXN viability 15.8µM*.
`C=CC[C@@H](Cc1ccc(F)cc1)C(=O)OC[C@@H]1CCCN1C(=O)[C@H](CC=C)CC(=O)N(CCO)Cc1ccccc1` gave GLP1R ag 7.2%, TGFb SMAD3 inh inconclusive, ATXN2 expr inh inconclusive, GLP-1R inv ag 9.3%, HepG2 viability -27.2% and ATXN viability 20µM*.
For O=C1CC(O)(c2ccccc2)C(c2ccccc2)=C1c1ccccc1 (stereo not drawn) the results were GLP1R ag -4.5%, TGFb SMAD3 inh -18.0%, ATXN2 expr inh -7.4%, GLP-1R inv ag 10µM*, HepG2 viability -26.6% and ATXN viability inactive.
Screening COc1ccccc1CCNc1ncnc2sc(C(=O)N3CCCC3)c(C)c12 returned ATXN viability inactive.
`COc1cc(-c2ccc(-[n+]3nc(-c4ccccc4)nn3-c3ccc([N+](=O)[O-])cc3)c(OC)c2)ccc1-[n+]1nc(-c2ccccc2)nn1-c1ccc([N+](=O)[O-])cc1` gave GLP1R ag -8.0%.
`O=C(C[N+]12CCCc3cccc(c31)CCC2)c1ccc2ccc3cccc4ccc1c2c34` gave TGFb SMAD3 inh -11.0% and HepG2 viability 5.1%.
